The text below walks through data of PubChem BioAssay AID686978 (National Center for Advancing Translational Sciences (NCATS), 2013).

The whole screen tested about 420,000 compounds, of which about 64,000 (15%) were called active. Another 27% or so got no clear call; they are omitted. Calls follow the shape of the dose curve; as a rule, active = well fitted inhibition curve with a large enough effect; inconclusive = small, poorly fitted or top-dose-only effect; inactive = flat fitted curve, though single readings scatter. Not all results are given here.
% is scaled to controls: 0 for no effect and ±100 for the full control effect; potency is read from the fitted curve at half-maximal effect.

This experiment is described as follows: qHTS for Inhibitors of human tyrosyl-DNA phosphodiesterase 1 (TDP1): qHTS in cells in absence of CPT. Also: nearly all actives have a fitted effect of over 55% in size. The conditions noted are these: DT40 Tdp1-/- hTDP1 cells, no CPT, ATP luminescence, 48 h; activity change, negative = growth inhibition: at 46.2 µM (top of the series). The essentials: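 Readout: luminescence from CellTiter-Glo after 30 min in the dark at RT. Cells: DT40 Tdp1-/- with stable hTDP1, 400/well. Exposure: compounds alone, ≥48 hr, 37 °C.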
For orientation: In qHTS, concentration-response curves come from the screen itself.
For the molecule `Cc1ccc(CN(C)C[C@@H]2OCc3cnnn3CCCC(=O)N([C@@H](C)CO)C[C@H]2C)cc1`, the “activity change, negative = growth inhibition” value is -26.1% (inactive). Still for that read-out and setting: in the case of `Cc1ccc(NC(=O)CSc2nc(=O)n(CCN(C)C)c3c2CCCC3)c(C)c1` it was 4.62% (inactive); in that of `NC(=O)c1ccc(N2CCOCC2)nc1`, 22.6% (inactive). `O=C1N(c2ccc(Cl)cc2)C(c2ccc(Cl)cc2)N2CCCN12` (stereo not given): the “activity change, negative = growth inhibition” value is -5.61% (inactive). Take `CC1(C)O[C@@H]2[C@H](O1)[C@@H](CO)O[C@H]2n1c(N2CCCCC2)nc2c(N)ncnc21`: the “activity change, negative = growth inhibition” value was -5.36% (inactive). Take `COc1ccc(NC(=O)CCCN2C(=O)CCn3nc(-c4cn(C)c5ccccc45)cc32)cc1OC`: the Potency was 23.1 µM (active). On to `COc1cccc(OCCn2c(-c3ccc(Br)cc3)nc3ccccc3c2=O)c1`, for which the “activity change, negative = growth inhibition” value was -7% (inactive). For the molecule `COc1cc(CO)ccc1OCC(=O)Nc1cccc2ccccc12`, the “activity change, negative = growth inhibition” value is -4.31% (inactive). Still for that read-out and setting: in the case of `C[C@@H]1O[C@@H](OC[C@H]2O[C@@H](Oc3c(-c4ccc(O)cc4)oc4cc(O)cc(O)c4c3=O)[C@H](O)[C@@H](O)[C@@H]2O)[C@H](O)[C@H](O)[C@H]1O` it was -1.73% (inactive). As to `O=C(O)CCCCCCCCCC[n+]1ccccc1`, the “activity change, negative = growth inhibition” value is 23% (inactive). On the same count and under the same terms, in the case of `CN(C(=O)CSc1nnc(C2CC2)n1C)C1CCCc2ccccc21` (stereo not given) it was 6.04% (inactive); in that of `COC(=O)c1cccc([N+](=O)[O-])c1CS(=O)(=O)c1ccc(C)cc1`, 0.149% (inactive). With `COc1ccc(-n2nc(C(=O)NCCc3ccc(Cl)cc3)c3c4ccccc4n(C)c3c2=O)cc1Cl`, the Potency is 13 µM (active).

Consider `O=C(NNS(=O)(=O)c1ccc(F)cc1)c1cnccn1`, for which the “activity change, negative = growth inhibition” value was -10% (inactive). Same read-out and setting: in the case of `CCOC(=O)C1C(=O)OC2(CCCC2)C1C(=O)OCC` (stereo not given) it was 4.25% (inactive); in that of `CCOC(=O)c1c(C)oc(C)c(C(=O)OCC)c1=O`, 2.36% (inactive); in that of `COc1ccc(C(=O)CN(C(=O)c2ccc(Cl)cc2)N2C(=O)c3ccccc3C2=O)cc1`, -5.29% (inactive). In the case of `CC(=O)c1c(C)[nH]c(C(=O)NCCCN2CCCC2)c1C`, the “activity change, negative = growth inhibition” value is 5.85% (inactive). Same read-out and setting: in the case of `CCS(=O)(=O)Nc1ccc(C2=NN(S(=O)(=O)c3ccc(F)cc3)C(c3ccco3)C2)cc1` (stereo not given) it was -24.2% (inactive); in that of `O=S(=O)(c1ccccc1)N1CCC(c2ccccc2)CC1`, -16.2% (inactive).

As for `c1ccc(Cn2nnc3c(N4CCCCC4)ncnc32)cc1`, the Potency is 8.91 µM (active).

Turning to `CCOC(=O)N1CCN(C(=S)Nc2ccc(C)cc2C)CC1`, the “activity change, negative = growth inhibition” value was -0.122% (inactive). In the case of `O=C(c1ccc(N2CCOCC2)c([N+](=O)[O-])c1)N1CCN(S(=O)(=O)c2cccs2)CC1`, the Potency is 16.4 µM (active). As for `C#CCOCCOCCOCCNc1nc(N2CCN(C(=O)Cn3cc(CCO)nn3)CC2)nc(N2CCN(C(=O)[C@H](CCCCN)n3cc(CCCC)nn3)CC2)n1`, the “activity change, negative = growth inhibition” value was -0.177% (inactive).

Consider `CC1CN(C(=O)CCC(=O)NCCCN2CCC(Cc3ccccc3)CC2)c2cc(Cl)ccc2O1` (stereo not given), for which the Potency was 18.4 µM (active). For the molecule `COC(=O)c1c(NC(=O)C2CC(C)=C(C)CC2C(=O)O)sc2c1CCCCC2` (stereo not given), the “activity change, negative = growth inhibition” value is -17.4% (inactive). On the same count and under the same terms, in the case of `Cc1ccccc1N1CC(C(=O)Nc2ccc3c(c2)OCO3)CC1=O` (stereo not given) it was -8.42% (inactive). For `CCOc1ccc2cc(C#N)c(SCC(=O)OC)nc2c1`, the “activity change, negative = growth inhibition” value was -16.1% (inactive). As to `Cn1c(Cc2csc(N)n2)nnc1SC/C=C/c1ccccc1`, the “activity change, negative = growth inhibition” value is -1.41% (inactive).

Regarding `COC(=O)c1ccc(/C=N/NC(=O)C(=O)N2CCCCCC2)cc1`, the “activity change, negative = growth inhibition” value is -15.6% (inactive). Same read-out and setting: in the case of `COc1ccc(-n2nc3c(N4CCC(C(=O)NCc5ccccc5)CC4)nnc(C)c3c2C)cc1` it was 0.177% (inactive). As for `CCN1CC(CN(C)Cc2nc(-c3ccc(Cl)cc3)no2)CC1=O` (stereo not given), the Potency was 16.4 µM (active). Regarding `COC(=O)CC1C(C)(C)C(OC(C)=O)C2CC3=C4CC(=O)OC(c5ccoc5)[C@]4(C)CCC3[C@@]1(C)C2=O` (stereo not given in full), the “activity change, negative = growth inhibition” value is -19.3% (inactive). `CC(OC(=O)CNC(=O)c1cccc(F)c1)C(=O)NC1CCCCC1C` (stereo not given): the “activity change, negative = growth inhibition” value is 3.97% (inactive). `COc1ccc(OC)c(S(=O)(=O)N(C)CC(=O)N2CCN(c3ccccc3)CC2)c1`: the “activity change, negative = growth inhibition” value was -2.97% (inactive).

Regarding `CCN(CC)CCCC(C)Nc1ccnc2cc(Cl)ccc12` (stereo not given), the Potency is 0.794 µM (active). For `O=S(=O)(c1cccc(C(F)(F)F)c1)N1c2ccccc2-n2cccc2C1c1cccnc1` (stereo not given), the Potency was 18.4 µM (active). With `CCOc1ccc(C(C(=O)NCCOC)N(CCOC)C(=O)CCC(=O)Nc2ccccn2)cc1` (stereo not given), the “activity change, negative = growth inhibition” value is -22.5% (inactive). The same measure, in the same setting: in the case of `NC(=O)C1(N2CCCC2)CCN(Cc2ccccc2)CC1` it was 1.08% (inactive); in that of `C[C@@H]1CN([C@@H](C)CO)C(=O)CCCn2cc(nn2)CO[C@H]1CN(C)S(=O)(=O)c1ccc(-n2cccn2)cc1`, 1.79% (inactive). Same read-out and setting: in the case of `N#C/C=C1\Sc2ccccc2C(=O)N1CC(=O)N1CCN(S(=O)(=O)c2ccccc2)CC1` it was -6.42% (inactive); in that of `Cn1c(=O)sc2cc(NS(=O)(=O)c3ccc(C(C)(C)C)cc3)ccc21`, -11.5% (inactive). `O=C(NNC(=O)c1ccc(Cl)nc1)c1ccc(Br)cc1`: the “activity change, negative = growth inhibition” value is -8.99% (inactive). Same read-out and setting: in the case of `Cc1[nH]c2ccccc2c1-c1ccc(Cl)nn1` it was 13.8% (inactive). For the molecule `O=C(Cn1c(-c2cscn2)nc2ccccc21)Nc1ccc(Cl)cc1`, the Potency was 20.6 µM (active). In the case of `Cc1ccc(/C=N/NC(=S)NC2CCCCC2)o1`, the Potency was 4.11 µM (active).

For `CCN(c1ccc2c(c1)OCO2)S(=O)(=O)c1cc(Br)cc2c1N(C(=O)C1CC1)CC2`, the Potency is 25.9 µM (active). Consider `COc1ccc(-n2c(-c3ccc(OC)c(OC)c3)n[nH]c2=S)cc1`, for which the “activity change, negative = growth inhibition” value is 1.09% (inactive). On the same count and under the same terms, in the case of `COc1cccc(OC)c1C(=O)OCC(=O)/C(C#N)=C(\C)N` it was -3.38% (inactive). On the same count and under the same terms, in the case of `CCOCCc1nn2c(=O)cc(CSCC(=O)Nc3cccc(C)c3C)nc2s1` it was -7.26% (inactive); in that of `O=C(O)c1ccc(Cn2cnc3c(=S)nc[nH]c32)cc1`, 3.13% (inactive).

On to `S=C(Cc1ccc(Cl)cc1)N1CCOCC1`, for which the Potency result is “inactive”.

As for `CC(=O)N1CCN(C(=O)C2(NC(=O)Nc3ccc(C)cc3)CCCCC2)CC1`, the “activity change, negative = growth inhibition” value is 26.9% (inactive).

Take `Cc1csc2nc(O)c(C(=O)NCCN3CCOCC3)c(=O)n12`: the “activity change, negative = growth inhibition” value was -6.85% (inactive). The same measure, in the same setting: in the case of `COC(c1ccccc1)c1nnc(CCC(=O)N2CCN(CCOc3ccccc3)CC2)o1` (stereo not given) it was -28.4% (inactive).
